Reference: PubChem BioAssay AID430 (Sanford-Burnham Center for Chemical Genomics, 2006)
In all, about 63,000 compounds went through this assay and about 1,100 (1.7%) were called active. The list comes from a sample in which actives are over-represented; it also holds similar structures and randomly drawn compounds. Potency and affinity values are given separately. Values without a mark were called inactive. Cut-off read from the data, not from the text of the source: active = cytotoxicity above about 50%; inactive = the rest.

Test: HPDE-C7 pancreatic duct cell viability loss – fluorescence, HTS (AID 430);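 note: cells exposed to compound for 48 hours before viability readout; 0% = vehicle and 100% = reference cytotoxic drug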
Conditions: HPDE-C7 pancreatic duct cells viability, at 10 µM, active compounds read high
`O=C(Nc1cccc2nsnc12)c1ccc2c(c1)OCCO2` gave a cytotoxicity of -5.8%.
For `CCOC(=O)N1CCN(c2c(NCc3cccs3)c(=O)c2=O)CC1`, the cytotoxicity was 46.8%.
Work on `CC(NC(=O)c1ccc(CS(=O)(=O)Cc2ccccc2F)o1)c1ccc2c(c1)OCCO2` (stereo not drawn) yielded a cytotoxicity of -10.6%.
`CCOC(=O)c1ccc(NC(=O)CCc2nc(-c3ccccc3)no2)cc1` showed a cytotoxicity of -1.1%.
With `CC1CCCCC1NC(=O)CSc1nnc(COc2ccccc2Cl)o1` (stereo not drawn) the cytotoxicity was -6.2%.
Work on `CC(=O)Oc1ccc2cc(-c3nc4ccccc4n3C)c(=O)oc2c1` yielded a cytotoxicity of 4.2%.
Work on `Nc1c(C(=O)NC2CCCC2)sc2nc(-c3cccs3)ccc12` yielded a cytotoxicity of 10.5%.
`O=C(CSc1nnnn1-c1ccccc1)CSc1nnnn1-c1ccccc1` showed a cytotoxicity of -2.1%.
Work on `O=C(c1ccccc1F)N1CCN(S(=O)(=O)c2ccc(S(=O)(=O)N3CCCCC3)cc2)CC1` yielded a cytotoxicity of -2.6%.
With `CC(=O)O[C@H]1C(=O)[C@]2(C)[C@H]([C@H](OC(=O)c3ccccc3)[C@]3(O)C[C@H](OC(=O)[C@H](O)[C@@H](NC(=O)c4ccccc4)c4ccccc4)C(C)=C1C3(C)C)[C@]1(OC(C)=O)CO[C@@H]1C[C@@H]2O` the cytotoxicity was 72% (active).
In the case of `Oc1ccccc1-c1nc(NCc2ccco2)c2ccccc2n1`, the cytotoxicity is reported as 0.8%.
Work on `O=C(O)CSc1nnc(-c2ccccc2)o1` yielded a cytotoxicity of 0.1%.
With `O=C(c1cnn2c1NC(c1ccco1)CC2C(F)(F)F)N1CCN(c2cccc(Cl)c2)CC1` (stereo not drawn) the cytotoxicity was 50.2% (active).
With `COc1ccc(NC(=O)c2nc[nH]c2C(=O)Nc2ccccc2C)cc1` the cytotoxicity was 55.3% (active).
For `Cc1cc(C)cc(N2C(=O)C3C4C=CC(C4)C3C2=O)c1` (stereo not drawn), the cytotoxicity was -5.5%.
Work on `COC(=O)COc1ccc(S(=O)(=O)Nc2cc(OC)ccc2OC)cc1` yielded a cytotoxicity of -2.9%.
In the case of `O=C1NC(c2ccc3c(c2)OCO3)Nc2ccccc21` (stereo not drawn), the cytotoxicity is reported as 10.6%.
Compound `CCCCc1ccc(CC(=O)O)cc1` has a cytotoxicity of -6.3%.
Work on `Nc1ccc2c(c1)-c1ccccc1S(=O)(=O)N2` yielded a cytotoxicity of 14.6%.
For `O=c1cc(-c2ccccc2)[nH]n1-c1nc2ccccc2s1`, the cytotoxicity was 61.9% (active).
Work on `CNS(=O)(=O)c1ccc(Oc2ccc(S(=O)(=O)NC)cc2)cc1` yielded a cytotoxicity of 5%.
`CN(C)S(=O)(=O)c1ccc(-c2ccccc2)cc1` gave a cytotoxicity of -2.3%.
Work on `CCOC(=O)C1CCCN(c2c(NCC3CCCO3)c(=O)c2=O)C1` (stereo not drawn) yielded a cytotoxicity of -11.3%.
Compound `CC1(C)Cc2noc(N)c2C(C)(C)N1OC(=O)c1ccccc1` has a cytotoxicity of -5.7%.
With `CC(C)(C)Nc1cccccc1=O` the cytotoxicity was -8%.
In the case of `COC(=O)c1ccccc1NC(=O)c1ccc(-c2ccccc2F)o1`, the cytotoxicity is reported as 88.4% (active).
Work on `COc1ccccc1NC(=O)C1(C)Cc2ccccc2C(=O)O1` (stereo not drawn) yielded a cytotoxicity of 10.1%.
Compound `O=C(NCc1ccccn1)c1cc2cc(Br)ccc2oc1=O` has a cytotoxicity of 4.9%.
With `COc1ccc(CCN2C(=O)c3[nH]nc(-c4ccccc4O)c3C2c2ccccc2)cc1OC` (stereo not drawn) the cytotoxicity was 54.9% (active).
For `CCOC(=O)CSc1nnc([C@@H](NC(=O)OC(C)(C)C)C(C)C)o1`, the cytotoxicity was 8.2%.
Work on `COc1cc(S(=O)(=O)N2CCC(N3CCCCC3)CC2)ccc1-n1cnnn1` yielded a cytotoxicity of 9.2%.
`O=C1CSC(=S)N1c1cccnc1` gave a cytotoxicity of -9.7%.
For `COC(=O)C1=C(C)N(c2ccc(F)c(Cl)c2)C(=O)C1`, the cytotoxicity was -5.3%.
`Cn1c(-c2ccc3c(c2)OCO3)cnc1NCc1ccc(Cl)cc1` showed a cytotoxicity of 43.1%.
In the case of `Cc1ccc2oc(=O)cc(CN3CCC(C)CC3)c2c1`, the cytotoxicity is reported as 0.7%.
With `COC(=O)CCCCCNc1ccc(C(=O)OC)cc1N` the cytotoxicity was -12.1%.
For `O=S1(=O)C=C(Sc2nc3ccccc3s2)c2ccccc21`, the cytotoxicity was 109% (active).
`COCCn1c(SCC(=O)Nc2cccc(C)c2)nnc1C(C)C` showed a cytotoxicity of 1%.
Compound `CCc1cc(=O)oc2cc(C)cc(O)c12` has a cytotoxicity of 0%.
Compound `COc1ccccc1NC(=O)c1nnn(Cc2ccccc2)c1NC(C)=O` has a cytotoxicity of 2.6%.
With `Cc1ccc(C(=O)C2=C(O)C(=O)N(c3ncccn3)C2c2ccc(Cl)cc2)o1` (stereo not drawn) the cytotoxicity was 68.3% (active).
For `COc1ccc(NC(=O)c2cc(-c3cc(C)cc(C)c3O)n[nH]2)cc1Cl`, the cytotoxicity was 59.6% (active).
With `COc1ccccc1NCCC(=O)OCC(=O)Nc1ccc(Cl)cn1` the cytotoxicity was 10.3%.
For `O=C(CCCSc1nc2ccccc2s1)Nc1nccs1`, the cytotoxicity was -2.3%.
With `N#CC1=C2SCC(O)(c3ccccc3)N2C(=O)CC1c1ccccc1` (stereo not drawn) the cytotoxicity was 70% (active).
In the case of `Cc1nnc(SCc2ccccc2Cl)n1CC1CCCO1` (stereo not drawn), the cytotoxicity is reported as -11.9%.
Work on `O=C(CN1C(=O)CSC1=O)NCc1ccccc1` yielded a cytotoxicity of 8.1%.
For `COc1ccccc1NC(=O)C1=C(C)NC(SCC(=O)c2ccccc2)=C(C#N)C1c1ccco1` (stereo not drawn), the cytotoxicity was 33.9%.
Compound `COc1ccc(C2=NOC(C(=O)N3CCOCC3)C2)cc1OC` (stereo not drawn) has a cytotoxicity of -3.2%.
For `CC(=O)Nc1nc(C)c(-c2csc(Nc3ccc(O)cc3)n2)s1`, the cytotoxicity was 58.6% (active).
`CCOc1cc2[nH]c(=O)n(CCCCC(=O)NC3CCCCCC3)c(=O)c2cc1OCC` gave a cytotoxicity of 2.3%.
For `C=CCn1c(SCC(=O)C(C)(C)C)nnc1-c1cccs1`, the cytotoxicity was -5.8%.
In the case of `COc1ccc(OC)c(Nc2nc(-c3sc(N)nc3C)cs2)c1`, the cytotoxicity is reported as 34.5%.
With `CCN(c1cccc(C)c1)S(=O)(=O)c1ccc2c(c1)CCN2C(C)=O` the cytotoxicity was 46.6%.
In the case of `CC(=O)OC[C@H]1O[C@@H](n2ncc(=O)[nH]c2=O)[C@H](OC(C)=O)[C@@H]1OC(C)=O`, the cytotoxicity is reported as 56.2% (active).
`Cc1ccc(-c2nnc3n2N=C(c2ccccc2)CS3)cc1` gave a cytotoxicity of -4.2%.
For `COc1ccccc1C(=O)Nc1nnc(-c2ccc(F)cc2)o1`, the cytotoxicity was 4.1%.
In the case of `CCc1nc2ccccc2n1CC(=O)N(C(C)CC)C1CCS(=O)(=O)C1` (stereo not drawn), the cytotoxicity is reported as -20.3%.
For `O=S(=O)(Nc1ccc2c(c1)nc1n2CCN(Cc2ccccc2)C1)c1ccccc1`, the cytotoxicity was 2.6%.
Work on `CCN1C(=O)C2(C(C#N)=C(N)Oc3c2c(C)nn3-c2ccccc2)c2ccccc21` (stereo not drawn) yielded a cytotoxicity of -16%.
For `Cc1ccc(Oc2ccc(NC(=O)c3ccco3)cc2)cc1`, the cytotoxicity was 78.8% (active).
For `Cn1c(Cl)cnc1C1CC(=O)c2cc(Cl)ccc2O1` (stereo not drawn), the cytotoxicity was 69.6% (active).
For `COc1cccc(N2CCN(C(=O)c3[nH]c(C)c(C(C)=O)c3C)CC2)c1`, the cytotoxicity was 53.6% (active).
Work on `O=C(CCCSc1nc(-c2ccco2)cc(C(F)(F)F)n1)NCc1cccs1` yielded a cytotoxicity of -4.3%.
`Cc1nc(NC2=NCN(C3CCCCC3C)CN2)nc2ccccc12` (stereo not drawn) showed a cytotoxicity of -2.8%.
In the case of `O=C(Nc1cccc2ncccc12)c1cccnc1`, the cytotoxicity is reported as -4.6%.
For `Oc1c(-c2cc(-c3ccco3)[nH]n2)ccc2ccccc12`, the cytotoxicity was 1.8%.
In the case of `CCn1c(C(O)c2ccccc2)nc2ccccc21` (stereo not drawn), the cytotoxicity is reported as -4.3%.
`CCOC(=O)N1CCN(C(=O)c2cc3sccc3n2C)CC1` showed a cytotoxicity of -9.1%.
`CCN(CC)CCNC(=O)Cn1nc(Cc2ccccc2)c2ccccc2c1=O` showed a cytotoxicity of -4.7%.
In the case of `COC(=O)Nc1nc2ccc(C(=O)c3ccccc3)cc2[nH]1`, the cytotoxicity is reported as 69.2% (active).
`CC1CCN(S(=O)(=O)c2ccc(NC(=O)Cn3nnc(-c4ccccc4)n3)cc2)CC1` gave a cytotoxicity of 3.7%.
`c1ccc(COc2ccc(OCCCn3cncn3)cc2)cc1` gave a cytotoxicity of -20.8%.
Compound `O=C1CC(c2ccco2)CC(O)=C1C=NCCO` (stereo not drawn) has a cytotoxicity of 5.2%.
Compound `CNc1cc(C)nc(-n2nc(C)cc2C)n1` has a cytotoxicity of -0.2%.
In the case of `Cc1ccc(O)c(CC(C)C)n1`, the cytotoxicity is reported as -4.7%.
`Cc1ccc2c(c1)c1ncnc(N3CCOCC3)c1n2C` showed a cytotoxicity of -13.7%.
Work on `Cc1cc(O)c(-c2n[nH]c3c2C(c2cccc(O)c2)N(Cc2cccnc2)C3=O)cc1Cl` (stereo not drawn) yielded a cytotoxicity of 8%.
Compound `Cc1ccc(C)c(Cn2c(=O)n(CCC(=O)NCc3ccco3)c(=O)c3ccccc32)c1` has a cytotoxicity of -14.5%.
Work on `CC(=O)Nc1nonc1NC(C)=O` yielded a cytotoxicity of -3.4%.
For `CCOc1ccc(-c2nnc3n2N=C(c2ccc(OC)cc2)CS3)cc1`, the cytotoxicity was 0.1%.
For `COc1ccc(C2=CC(c3ccc(C)cc3)n3nnnc3N2)cc1` (stereo not drawn), the cytotoxicity was -1.9%.
For `O=C(O)c1ccccc1-c1ccccc1C(=O)NCc1ccco1`, the cytotoxicity was 0.7%.
In the case of `C=CCn1c(C)cc(C(=O)CSc2nnc(NCc3ccccc3)s2)c1C`, the cytotoxicity is reported as 52.9% (active).
With `CCCCOC(=O)CSc1nc(N)c(C#N)c(-c2ccc(OCC)cc2)c1C#N` the cytotoxicity was 5.1%.
In the case of `Cc1ccc(SCc2[nH]nc3c2C(c2ccc(C)o2)C(C#N)=C(N)O3)cc1` (stereo not drawn), the cytotoxicity is reported as 44.5%.
Work on `COCCCNC(=O)c1ccc(N2CCCC2)c(NS(=O)(=O)c2ccc(C)cc2)c1` yielded a cytotoxicity of -13.4%.
In the case of `COC(=O)c1ccc(CSc2nnc(NCc3ccccc3)s2)o1`, the cytotoxicity is reported as -3.1%.
With `CCOC(=O)c1sc(NC(=O)CSc2ncn(-c3ccccc3)n2)nc1C` the cytotoxicity was 70.4% (active).
With `CC(C)c1nnc(NC(=O)CSc2nc3ccccc3s2)s1` the cytotoxicity was -8.4%.
With `Cc1cccc(-n2c(SCC(=O)Nc3nonc3C)nnc2-c2ccoc2C)c1` the cytotoxicity was -16.1%.
Compound `COc1ccc(C(O)c2coc3ccc(O)c(CN(C)C)c23)cc1` (stereo not drawn) has a cytotoxicity of 8.4%.
`Cc1cc(NC(=O)c2cnn3c(C(F)F)cc(-c4ccccc4)nc23)no1` showed a cytotoxicity of -6.1%.
`Cc1ccc(S(=O)(=O)N2CCN(C(=O)C3CCCCC3)CC2)cc1` showed a cytotoxicity of 7.7%.
With `C=CCN(CC=C)S(=O)(=O)c1ccc2nc(NC(=O)C(C)C)sc2c1` the cytotoxicity was 76.7% (active).
Compound `O=C(CSc1nnnn1C1CCCCC1)NCc1ccc2c(c1)OCO2` has a cytotoxicity of 3.2%.
Compound `CCOc1ccc(OC(=O)c2cccnc2)cc1` has a cytotoxicity of 4.1%.
With `Cc1cccc(-n2c(SCC(=O)Nc3ccc4c(c3)OCO4)nnc2-c2ccoc2C)c1` the cytotoxicity was 65.5% (active).
